Source: PubChem
DAX1 inh-1: inhibits human nuclear receptor DAX1 | HEK293 Gal4-DAX1 luciferase reporter, luminescence | inhibition, % at 6.75 µM | 0.99% of 340,000 active | AID 504766;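 active means inhibition above the mean over all tested compounds plus 3 SD, cut at about 4.2% in these data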;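 further: 0% = DAX1-transfected cells with DMSO and 100% = empty-vector control cells with DMSO; inhibition shows as a rise in luminescence from relieved DAX1 repression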
Target sequence (P51843 207-470 limits assumed): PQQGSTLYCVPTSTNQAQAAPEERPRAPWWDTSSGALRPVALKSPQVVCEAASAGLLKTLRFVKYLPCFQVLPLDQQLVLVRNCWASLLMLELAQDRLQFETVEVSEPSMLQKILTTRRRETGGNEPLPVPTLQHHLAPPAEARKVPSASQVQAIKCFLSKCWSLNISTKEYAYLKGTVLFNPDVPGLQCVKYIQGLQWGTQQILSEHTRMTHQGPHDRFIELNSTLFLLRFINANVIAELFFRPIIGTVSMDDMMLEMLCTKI
ssDAF12 agonist: activates DAF-12 receptor from parasite S. stercoralis. HEK293 ssDAF-12/GRIP1 lit1-tk-luc reporter, luminescence; % of 3 µM dafachronic acid response. activation, % at 6.8 µM. 1% of 370,000 active;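 active means activation above the mean over all tested compounds plus 3 SD, cut at about 0.9% in these data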;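 further: 0% = DMSO-only wells and 100% = 3 µM delta7-dafachronic acid wells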
DAX1 inh-2: inhibitors of DAX1 repression of SF-1 activated StAR promoter; HEK293T StAR-luciferase reporter, SF-1/DAX-1 repression relief; inhibition, % at 6.8 µM; 1.1% of 370,000 active; AID 652010;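 active means inhibition above the mean over all tested compounds plus 3 SD, cut at about 3.6% in these data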;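 further: 0% = DAX-1 cells with DMSO and 100% = cells lacking DAX-1 with DMSO; higher inhibition means more luminescence from relief of DAX-1 repression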
hgDAF-12 ag: hgDAF-12 agonism, primary luciferase screen; HEK293 GAL4-hgDAF12 UAS-luciferase reporter, agonist luminescence; normalized to butyrate control; 1.8% of 370,000 active; AID 687014; activation, % at 6.8 µM;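 active means activation above a cutoff set at the mean of all screened compounds plus 3 SD, cut at about 10% in these data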;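 further: 0% = DMSO wells and 100% = sodium butyrate wells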
hcDAF12 agonist: activators of H. contortus DAF-12 nuclear receptor. HEK293 hcDAF-12 lit1-tk-luc reporter, luminescence; 0% DMSO, 100% Δ7-dafachronic acid. activation, % at 6.8 µM. 1.4% of 370,000 active;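 active means activation above the mean of all tested compounds plus 3 SD, cut at about 5.5% in these data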;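 further: 100% = response to 3 µM Δ7-dafachronic acid high control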
An asterisk follows results filed as active. Compounds with a hit are over-represented: about 4.1% of the library has one in this group of screens.

`O=C(O)c1ccc(-c2nc3ccccc3s2)o1` gave DAX1 inh-1 -3.4, ssDAF12 agonist -0.9, DAX1 inh-2 0.9, hgDAF-12 ag 4.7 and hcDAF12 agonist 1.6.
`COc1cc(Nc2cc(C)nc3ncnn23)cc(OC)c1` gave DAX1 inh-1 0.3, ssDAF12 agonist -1.0, DAX1 inh-2 1.0, hgDAF-12 ag -5.3 and hcDAF12 agonist -0.8.
COc1ccc2c(c1)oc(=O)c1cc(OC)ccc12 was read as DAX1 inh-1 4.6*, ssDAF12 agonist -0.3, DAX1 inh-2 2.7, hgDAF-12 ag 12.7* and hcDAF12 agonist 0.4.
For [O-][n+]1cccc2c(Br)cc(Br)c(O)c21 the results were DAX1 inh-1 4.5*, ssDAF12 agonist -0.8, DAX1 inh-2 0.3, hgDAF-12 ag 0.9 and hcDAF12 agonist 2.4.
Cc1cc(/C=C2/NC(=O)N(Cc3ccccc3F)C2=O)c(C)n1-c1ccccn1 was read as DAX1 inh-1 -0.6, ssDAF12 agonist 1.3*, DAX1 inh-2 0.0, hgDAF-12 ag 4.6 and hcDAF12 agonist 4.3.
C[C@@H]1C(=O)N2N=Cc3cc4ccccc4cc3[C@H]2N2N=Cc3cc4ccccc4cc3[C@@H]12 was read as ssDAF12 agonist -1.6, DAX1 inh-2 -2.5, hgDAF-12 ag -7.4 and hcDAF12 agonist -2.1.
CC(C)C[C@H]1COc2cc(N3CCCC3)ccc2S(=O)(=O)N1C was read as ssDAF12 agonist -2.0, DAX1 inh-2 -2.7, hgDAF-12 ag 1.4 and hcDAF12 agonist -1.7.
For Cc1ccc(NC(=O)COC(=O)c2ccco2)cc1 the results were DAX1 inh-1 -0.3, ssDAF12 agonist -1.4, DAX1 inh-2 0.2, hgDAF-12 ag -2.8 and hcDAF12 agonist 0.6.
Cc1nc(/C(N)=N/OC(=O)c2c(-c3ccccc3Cl)noc2C)cs1 was read as DAX1 inh-1 5.9*, ssDAF12 agonist -1.6, DAX1 inh-2 0.3, hgDAF-12 ag -2.6 and hcDAF12 agonist 0.1.
`Clc1ccc(Nc2nc3cccnc3s2)cc1` gave DAX1 inh-1 1.8, ssDAF12 agonist -0.5, DAX1 inh-2 1.4, hgDAF-12 ag 11.1* and hcDAF12 agonist 3.8.
`C[C@@H](N)P(=O)(O)C[C@H](Cc1ccccc1)C(=O)O` gave ssDAF12 agonist -0.6, DAX1 inh-2 -0.1, hgDAF-12 ag 0.1 and hcDAF12 agonist -1.1.
Screening Fc1ccc(-c2csc(/C=C/c3ccc4c(c3)OCO4)n2)cc1 returned DAX1 inh-1 1.1, ssDAF12 agonist 1.1*, DAX1 inh-2 0.2, hgDAF-12 ag 8.8 and hcDAF12 agonist 3.3.
Screening CC(=O)N1CCN(c2ccc(NC(=O)c3cc4ccccc4o3)cc2)CC1 returned DAX1 inh-1 -0.9, ssDAF12 agonist -1.8, DAX1 inh-2 -0.4, hgDAF-12 ag -0.6 and hcDAF12 agonist -2.0.
For Cc1ccc(-c2csc(NC(=S)NC(=O)c3cccs3)n2)cc1 the results were DAX1 inh-1 -0.1, ssDAF12 agonist -1.2, DAX1 inh-2 0.1, hgDAF-12 ag 2.4 and hcDAF12 agonist 1.7.
Screening O=C(Nc1cccc(F)c1)Nc1ccc2c(c1)CCC2 returned DAX1 inh-1 1.4, ssDAF12 agonist -0.2, DAX1 inh-2 3.2, hgDAF-12 ag 8.7 and hcDAF12 agonist 5.3.
`CCn1c(SCc2c(F)cccc2F)nc2sc3c(c2c1=O)CCCC3` gave ssDAF12 agonist -1.1, DAX1 inh-2 1.2, hgDAF-12 ag 3.2 and hcDAF12 agonist -0.9.
`CCOC(=O)Cc1csc(NC(=O)/C=C/c2ccc(OC)cc2)n1` gave DAX1 inh-1 -4.0, ssDAF12 agonist -1.3, DAX1 inh-2 0.2, hgDAF-12 ag 12.2* and hcDAF12 agonist -0.6.
Screening COc1ccccc1NS(=O)(=O)c1cc(NC(=O)c2[nH]c(C)c(C(C)=O)c2C)ccc1N1CCOCC1 returned DAX1 inh-1 1.3, ssDAF12 agonist -1.1, DAX1 inh-2 4.0*, hgDAF-12 ag -8.7 and hcDAF12 agonist 3.9.
Screening O=C1[C@H]2C[C@@]3(n4ccc5ccccc54)c4ccccc4N(S(=O)(=O)c4ccccc4)[C@H]3N2C(=O)CN1Cc1ccccc1 returned ssDAF12 agonist -0.5, DAX1 inh-2 0.6, hgDAF-12 ag -2.4 and hcDAF12 agonist 1.2.
O=C(c1cc2ccccc2oc1=O)N(Cc1cccs1)C1CCS(=O)(=O)C1 (stereo unspecified) was read as DAX1 inh-1 1.4, ssDAF12 agonist 0.6, DAX1 inh-2 1.1, hgDAF-12 ag 7.4 and hcDAF12 agonist 5.8*.
`Cc1cccc(NC(=O)CCc2nc3sc4c(c3c(=O)[nH]2)CCCC4)c1` gave DAX1 inh-1 0.4, ssDAF12 agonist -1.2, DAX1 inh-2 -0.9, hgDAF-12 ag 3.0 and hcDAF12 agonist -1.7.
Screening COc1ccc2nc(NC(=O)c3ccccc3-c3ccccc3C(=O)O)sc2c1 returned DAX1 inh-1 3.5, ssDAF12 agonist -0.3, DAX1 inh-2 0.0, hgDAF-12 ag -2.0 and hcDAF12 agonist -1.5.
Screening C/C(=N\NC(=O)c1cc(O)ccc1O)c1cccc(NC(=O)c2ccc(Cl)cc2)c1 returned DAX1 inh-1 0.8, ssDAF12 agonist -1.0, DAX1 inh-2 3.0, hgDAF-12 ag 5.8 and hcDAF12 agonist -0.7.
For CC1CCCCC1N(C(=O)c1cc(C2CC2)on1)C1CCCCC1 (stereo unspecified) the results were ssDAF12 agonist -0.8, DAX1 inh-2 0.4, hgDAF-12 ag 12.0* and hcDAF12 agonist -0.9.
COC(=O)[C@]12C[C@H](CC(=O)NCCCN3CCCC3=O)C(=O)N(CCC3=CCCCC3)C1=C[C@H](C(C)C)O[C@@H]2C1CC1 was read as ssDAF12 agonist -2.1, DAX1 inh-2 -0.2, hgDAF-12 ag -3.1 and hcDAF12 agonist -2.1.
`CSCCNC(=O)C1(C)CCN1C(=O)C/C=C/c1ccccc1` (stereo unspecified) gave ssDAF12 agonist 1.2*, DAX1 inh-2 -0.4, hgDAF-12 ag 1.0 and hcDAF12 agonist 1.8.
For COc1ccc(-c2[nH]ncc2CN(C)CCCN2CCOCC2)cc1F the results were DAX1 inh-1 5.9*, ssDAF12 agonist -0.6, DAX1 inh-2 -0.2, hgDAF-12 ag -0.4 and hcDAF12 agonist -1.1.
`CCCc1c(C(=O)NNc2ccccc2OC)cnn1-c1ccccc1` gave DAX1 inh-1 -0.2, ssDAF12 agonist -1.4, DAX1 inh-2 0.0, hgDAF-12 ag 1.6 and hcDAF12 agonist -1.3.
Screening Cc1cccc(NC(=O)CSc2nc3sc(C)cc3c(=O)n2C)c1 returned DAX1 inh-1 0.2, ssDAF12 agonist -1.5, DAX1 inh-2 -1.7, hgDAF-12 ag 3.1 and hcDAF12 agonist -2.5.
CN1[C@@H](Cc2ccccc2)COc2cccc(F)c2S1(=O)=O was read as ssDAF12 agonist -1.4, DAX1 inh-2 -0.9, hgDAF-12 ag -0.4 and hcDAF12 agonist -2.0.
For OCC[C@@H]1C[C@H](O)[C@@H](O)[C@@]2(OCCc3cc(C(F)(F)F)ccc32)O1 the results were ssDAF12 agonist -0.9, DAX1 inh-2 1.5, hgDAF-12 ag -1.9 and hcDAF12 agonist -0.1.
For CC(C)c1ccc(N2C(=O)CC(NNC(=O)c3cccnc3)C2=O)cc1 (stereo unspecified) the results were DAX1 inh-1 5.6*, ssDAF12 agonist -0.9, DAX1 inh-2 0.1, hgDAF-12 ag 1.2 and hcDAF12 agonist 0.1.
